Common to all, as to experiment: DAPPL (digital affinity profiling via proximity ligation, sequencing); 10 mM Tris-HCl pH 7.5, 50 mM NaCl, 1 mM DTT, 4% glycerol, room temperature, 30 min; GST-TFs on glutathione beads, 16-mer random dsDNA library, 0.1% formaldehyde crosslink after washing; high values mean tight binding
Common to all, as to conditions: protein: recombinant; tags: N-terminal GST; dsDNA, one strand shown

For one assay, the target named is T1, ELK1 (Homo sapiens, UniProt P19419 1-428).
T1 sequence: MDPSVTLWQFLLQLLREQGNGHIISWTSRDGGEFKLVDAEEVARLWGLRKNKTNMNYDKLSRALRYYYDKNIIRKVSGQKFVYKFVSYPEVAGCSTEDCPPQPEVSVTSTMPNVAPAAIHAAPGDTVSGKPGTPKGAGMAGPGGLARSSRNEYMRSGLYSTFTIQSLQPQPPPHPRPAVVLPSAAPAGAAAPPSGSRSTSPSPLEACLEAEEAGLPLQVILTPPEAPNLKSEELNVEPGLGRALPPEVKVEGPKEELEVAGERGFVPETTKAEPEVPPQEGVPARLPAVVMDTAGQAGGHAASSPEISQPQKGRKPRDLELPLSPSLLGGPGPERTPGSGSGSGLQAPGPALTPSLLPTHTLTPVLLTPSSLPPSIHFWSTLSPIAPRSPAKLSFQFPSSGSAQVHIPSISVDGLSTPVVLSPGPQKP
Summed up: (§1)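 Each value of binding signal is a hexamer's read frequency for a factor divided by the same hexamer's frequency in the tag-only sample. Barcoded, bead-captured GST fusions of human transcription factors made in yeast were pooled with that sample and incubated with 200 nmole of a random double-stranded 16-mer DNA library in Tris/NaCl/DTT/glycerol buffer at room temperature for 30 min. Washing, 0.1% formaldehyde crosslinking, proximity ligation, PCR and Illumina NextSeq500 sequencing followed.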

In the next assay the target is T2, GABPA (Homo sapiens, UniProt Q06546 1-454).
T2 sequence: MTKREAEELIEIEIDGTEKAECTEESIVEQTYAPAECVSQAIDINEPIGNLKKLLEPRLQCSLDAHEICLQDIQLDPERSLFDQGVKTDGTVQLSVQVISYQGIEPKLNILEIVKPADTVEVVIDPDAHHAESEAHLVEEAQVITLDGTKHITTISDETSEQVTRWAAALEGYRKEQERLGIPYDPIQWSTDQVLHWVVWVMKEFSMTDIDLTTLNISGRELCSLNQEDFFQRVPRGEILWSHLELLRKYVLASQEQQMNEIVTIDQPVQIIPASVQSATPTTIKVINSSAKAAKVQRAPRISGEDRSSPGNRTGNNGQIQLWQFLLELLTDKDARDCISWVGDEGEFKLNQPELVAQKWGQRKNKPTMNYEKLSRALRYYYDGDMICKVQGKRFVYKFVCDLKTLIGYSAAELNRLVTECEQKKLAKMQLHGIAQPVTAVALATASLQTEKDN
The essentials: as §1

The target in the next assay is T3, ERG (Homo sapiens, UniProt P11308 1-479).
T3 sequence: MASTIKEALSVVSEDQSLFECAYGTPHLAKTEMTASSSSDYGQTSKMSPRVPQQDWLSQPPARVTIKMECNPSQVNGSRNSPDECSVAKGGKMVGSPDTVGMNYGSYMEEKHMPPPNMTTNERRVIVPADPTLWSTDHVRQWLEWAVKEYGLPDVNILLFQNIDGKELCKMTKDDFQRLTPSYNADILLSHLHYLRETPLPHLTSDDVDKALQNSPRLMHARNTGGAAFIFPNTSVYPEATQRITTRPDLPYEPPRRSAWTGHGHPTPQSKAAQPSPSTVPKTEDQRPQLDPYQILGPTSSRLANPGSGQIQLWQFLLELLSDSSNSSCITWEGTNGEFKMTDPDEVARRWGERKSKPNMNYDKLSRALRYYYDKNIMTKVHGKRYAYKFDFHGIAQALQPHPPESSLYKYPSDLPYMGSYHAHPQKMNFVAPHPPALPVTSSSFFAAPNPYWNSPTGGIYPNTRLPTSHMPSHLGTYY
The essentials: as §1

The next assay deals with ELF1 (Homo sapiens, UniProt P32519 1-619). The essentials:
as §1

The next assay addresses T4, EHF (Homo sapiens, UniProt Q9NZC4 1-300).
T4 sequence: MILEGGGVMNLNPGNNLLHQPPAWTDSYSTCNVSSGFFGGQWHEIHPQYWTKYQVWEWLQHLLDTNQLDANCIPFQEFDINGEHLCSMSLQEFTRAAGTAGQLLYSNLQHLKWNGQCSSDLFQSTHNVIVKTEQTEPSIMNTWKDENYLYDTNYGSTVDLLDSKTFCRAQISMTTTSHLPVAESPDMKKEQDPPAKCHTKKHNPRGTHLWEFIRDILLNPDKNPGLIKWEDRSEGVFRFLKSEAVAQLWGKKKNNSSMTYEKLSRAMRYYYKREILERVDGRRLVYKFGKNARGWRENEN
The essentials: as §1

For another assay, the target named is SPIB (Homo sapiens, UniProt Q01892 1-262). The essentials: as §1
For another assay, the target named is T5, SPIC (Homo sapiens, UniProt Q8N5J4 1-248).
T5 sequence: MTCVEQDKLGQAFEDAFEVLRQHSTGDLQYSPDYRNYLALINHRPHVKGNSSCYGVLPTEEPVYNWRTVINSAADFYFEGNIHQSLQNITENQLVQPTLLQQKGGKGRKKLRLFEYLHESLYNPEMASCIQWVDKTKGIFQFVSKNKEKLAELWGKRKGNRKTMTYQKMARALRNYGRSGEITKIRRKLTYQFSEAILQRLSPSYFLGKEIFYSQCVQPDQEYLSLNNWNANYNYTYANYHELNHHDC
The essentials: as §1

Another assay addresses ELF4 (Homo sapiens, UniProt Q99607 1-663). The essentials: as §1
In the next assay the target is T6, ELK4 (Homo sapiens, UniProt P28324-2 1-405).
T6 sequence: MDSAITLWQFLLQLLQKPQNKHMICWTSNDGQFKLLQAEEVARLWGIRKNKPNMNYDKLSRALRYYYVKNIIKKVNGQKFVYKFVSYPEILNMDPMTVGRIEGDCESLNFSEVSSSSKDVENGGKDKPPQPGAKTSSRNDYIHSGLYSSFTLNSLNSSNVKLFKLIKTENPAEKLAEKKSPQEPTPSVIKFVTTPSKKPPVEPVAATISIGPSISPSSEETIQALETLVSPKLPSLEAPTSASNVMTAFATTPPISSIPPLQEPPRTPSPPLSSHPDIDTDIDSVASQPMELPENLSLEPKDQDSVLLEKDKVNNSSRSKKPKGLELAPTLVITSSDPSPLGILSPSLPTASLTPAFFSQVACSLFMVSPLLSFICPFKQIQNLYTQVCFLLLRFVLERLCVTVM
Summed up:
as §1

The next assay concerns the target T7, ELF3 (Homo sapiens, UniProt P78545 1-371).
T7 sequence: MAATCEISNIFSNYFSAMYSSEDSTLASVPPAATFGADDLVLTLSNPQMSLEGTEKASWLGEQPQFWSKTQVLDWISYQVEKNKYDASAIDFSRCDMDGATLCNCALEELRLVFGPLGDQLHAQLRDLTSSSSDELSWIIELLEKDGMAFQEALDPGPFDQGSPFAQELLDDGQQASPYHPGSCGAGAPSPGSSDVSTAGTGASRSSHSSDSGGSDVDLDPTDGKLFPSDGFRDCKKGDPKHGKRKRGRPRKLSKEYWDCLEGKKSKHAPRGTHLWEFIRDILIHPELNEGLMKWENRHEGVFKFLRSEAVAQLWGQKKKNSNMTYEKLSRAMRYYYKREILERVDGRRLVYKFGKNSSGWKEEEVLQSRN
Summed up:
as §1

The target in the next assay is T8, ERF (Homo sapiens, UniProt P50548 1-548).
T8 sequence: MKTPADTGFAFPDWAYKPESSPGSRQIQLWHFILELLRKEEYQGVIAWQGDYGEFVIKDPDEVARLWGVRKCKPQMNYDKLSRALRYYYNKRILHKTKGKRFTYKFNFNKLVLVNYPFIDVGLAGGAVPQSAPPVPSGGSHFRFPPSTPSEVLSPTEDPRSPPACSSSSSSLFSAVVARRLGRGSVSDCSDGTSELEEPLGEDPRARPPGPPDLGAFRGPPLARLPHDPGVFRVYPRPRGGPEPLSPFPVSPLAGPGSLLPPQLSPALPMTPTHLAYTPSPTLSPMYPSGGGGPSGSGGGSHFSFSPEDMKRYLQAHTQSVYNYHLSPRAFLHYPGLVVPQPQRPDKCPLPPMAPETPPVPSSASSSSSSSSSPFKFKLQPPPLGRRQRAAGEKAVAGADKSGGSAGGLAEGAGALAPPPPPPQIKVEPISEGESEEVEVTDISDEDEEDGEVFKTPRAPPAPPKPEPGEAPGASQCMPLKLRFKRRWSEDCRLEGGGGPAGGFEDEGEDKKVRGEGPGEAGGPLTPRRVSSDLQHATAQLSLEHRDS
Summed up: as §1

Another assay concerns the target T9, ETV3L (Homo sapiens, UniProt Q6ZN32 1-361).
T9 sequence: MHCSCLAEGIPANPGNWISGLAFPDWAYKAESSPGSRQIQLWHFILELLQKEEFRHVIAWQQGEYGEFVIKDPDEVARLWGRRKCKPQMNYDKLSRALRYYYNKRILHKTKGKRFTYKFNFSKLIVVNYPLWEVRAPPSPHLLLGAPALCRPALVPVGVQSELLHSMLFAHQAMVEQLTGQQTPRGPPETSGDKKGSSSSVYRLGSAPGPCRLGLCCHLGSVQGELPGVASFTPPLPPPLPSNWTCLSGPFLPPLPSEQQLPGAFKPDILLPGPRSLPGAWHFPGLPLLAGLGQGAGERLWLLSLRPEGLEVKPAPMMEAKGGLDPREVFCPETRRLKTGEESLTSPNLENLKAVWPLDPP
Summed up:
as §1

A further assay concerns the target T10, ETS2 (Homo sapiens, UniProt P15036 1-469).
T10 sequence: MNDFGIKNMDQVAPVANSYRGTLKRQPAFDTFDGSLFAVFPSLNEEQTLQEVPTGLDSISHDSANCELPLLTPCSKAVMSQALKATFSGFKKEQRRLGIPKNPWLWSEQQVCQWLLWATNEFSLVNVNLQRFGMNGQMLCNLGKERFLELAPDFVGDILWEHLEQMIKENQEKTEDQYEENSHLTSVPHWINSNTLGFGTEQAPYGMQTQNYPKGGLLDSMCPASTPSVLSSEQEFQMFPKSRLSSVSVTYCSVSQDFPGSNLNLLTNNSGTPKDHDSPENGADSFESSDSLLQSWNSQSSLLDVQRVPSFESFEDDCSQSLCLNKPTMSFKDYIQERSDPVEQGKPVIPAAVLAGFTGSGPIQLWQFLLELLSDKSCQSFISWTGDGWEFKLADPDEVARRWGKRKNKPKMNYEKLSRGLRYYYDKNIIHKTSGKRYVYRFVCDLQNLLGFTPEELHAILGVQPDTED
The essentials:
as §1

The next assay has as its target T11, SPDEF (Homo sapiens, UniProt O95238 1-335).
T11 sequence: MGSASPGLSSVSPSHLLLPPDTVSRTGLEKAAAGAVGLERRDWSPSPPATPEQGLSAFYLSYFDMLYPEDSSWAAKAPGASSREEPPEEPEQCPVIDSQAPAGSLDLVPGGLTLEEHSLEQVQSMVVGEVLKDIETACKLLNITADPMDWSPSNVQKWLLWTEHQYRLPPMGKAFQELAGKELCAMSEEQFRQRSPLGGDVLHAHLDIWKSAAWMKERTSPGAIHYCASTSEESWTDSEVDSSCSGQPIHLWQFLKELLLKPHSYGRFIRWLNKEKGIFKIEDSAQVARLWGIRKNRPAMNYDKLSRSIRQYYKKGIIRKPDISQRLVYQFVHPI
Summed up: as §1

The next assay has as its target T12, ETV7 (Homo sapiens, UniProt Q9Y603 1-341).
T12 sequence: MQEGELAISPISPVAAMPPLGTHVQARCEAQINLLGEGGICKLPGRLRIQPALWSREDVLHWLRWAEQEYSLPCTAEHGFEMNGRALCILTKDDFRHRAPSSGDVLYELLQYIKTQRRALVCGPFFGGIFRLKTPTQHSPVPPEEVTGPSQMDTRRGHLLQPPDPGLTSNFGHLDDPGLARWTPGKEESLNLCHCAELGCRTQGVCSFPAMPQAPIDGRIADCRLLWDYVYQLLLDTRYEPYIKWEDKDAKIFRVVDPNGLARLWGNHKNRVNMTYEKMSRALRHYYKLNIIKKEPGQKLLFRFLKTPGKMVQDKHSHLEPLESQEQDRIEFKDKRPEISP
Summed up: as §1

A further assay deals with T13, ETV3 (Homo sapiens, UniProt P41162-2 1-143).
T13 sequence: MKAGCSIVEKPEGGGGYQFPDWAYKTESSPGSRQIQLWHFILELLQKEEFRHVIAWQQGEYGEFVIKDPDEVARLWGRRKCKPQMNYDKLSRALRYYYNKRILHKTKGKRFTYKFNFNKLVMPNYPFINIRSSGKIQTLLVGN
Summed up:
as §1

In a further assay the target is ETV6 (Homo sapiens, UniProt P41212 1-452). Summed up:
as §1

ELF4, sequence (Q99607 whole entry): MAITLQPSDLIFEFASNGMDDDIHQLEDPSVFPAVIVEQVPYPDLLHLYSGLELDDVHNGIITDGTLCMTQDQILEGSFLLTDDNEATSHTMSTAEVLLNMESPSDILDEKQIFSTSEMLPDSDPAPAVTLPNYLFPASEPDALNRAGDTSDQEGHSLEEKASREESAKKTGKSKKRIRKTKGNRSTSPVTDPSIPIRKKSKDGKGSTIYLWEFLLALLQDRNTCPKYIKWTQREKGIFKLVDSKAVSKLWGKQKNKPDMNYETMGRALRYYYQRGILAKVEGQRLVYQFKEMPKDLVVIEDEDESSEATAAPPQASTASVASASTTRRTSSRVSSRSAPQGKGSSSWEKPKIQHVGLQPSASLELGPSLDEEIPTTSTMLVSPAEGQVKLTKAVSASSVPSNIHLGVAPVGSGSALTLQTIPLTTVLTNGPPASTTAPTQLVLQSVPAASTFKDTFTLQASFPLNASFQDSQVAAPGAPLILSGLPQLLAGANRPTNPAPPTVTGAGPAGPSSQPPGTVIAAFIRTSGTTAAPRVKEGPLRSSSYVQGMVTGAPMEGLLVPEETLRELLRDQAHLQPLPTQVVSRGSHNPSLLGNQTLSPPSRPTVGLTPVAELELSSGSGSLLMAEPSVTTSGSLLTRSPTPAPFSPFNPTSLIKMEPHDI
ETV6, sequence (P41212 whole entry): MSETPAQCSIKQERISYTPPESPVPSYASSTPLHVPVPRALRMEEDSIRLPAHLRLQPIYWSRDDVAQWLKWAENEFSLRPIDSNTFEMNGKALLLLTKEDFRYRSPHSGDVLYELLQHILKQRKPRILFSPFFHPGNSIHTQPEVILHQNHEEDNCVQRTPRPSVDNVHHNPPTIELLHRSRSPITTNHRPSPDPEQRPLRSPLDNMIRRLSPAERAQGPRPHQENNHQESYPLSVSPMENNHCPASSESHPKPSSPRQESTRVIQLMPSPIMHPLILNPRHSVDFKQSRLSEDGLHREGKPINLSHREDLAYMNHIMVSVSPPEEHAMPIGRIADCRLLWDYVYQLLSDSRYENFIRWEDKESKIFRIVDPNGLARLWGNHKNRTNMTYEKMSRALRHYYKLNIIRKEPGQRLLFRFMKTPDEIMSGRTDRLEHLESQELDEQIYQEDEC
ELF1, sequence (P32519 whole entry): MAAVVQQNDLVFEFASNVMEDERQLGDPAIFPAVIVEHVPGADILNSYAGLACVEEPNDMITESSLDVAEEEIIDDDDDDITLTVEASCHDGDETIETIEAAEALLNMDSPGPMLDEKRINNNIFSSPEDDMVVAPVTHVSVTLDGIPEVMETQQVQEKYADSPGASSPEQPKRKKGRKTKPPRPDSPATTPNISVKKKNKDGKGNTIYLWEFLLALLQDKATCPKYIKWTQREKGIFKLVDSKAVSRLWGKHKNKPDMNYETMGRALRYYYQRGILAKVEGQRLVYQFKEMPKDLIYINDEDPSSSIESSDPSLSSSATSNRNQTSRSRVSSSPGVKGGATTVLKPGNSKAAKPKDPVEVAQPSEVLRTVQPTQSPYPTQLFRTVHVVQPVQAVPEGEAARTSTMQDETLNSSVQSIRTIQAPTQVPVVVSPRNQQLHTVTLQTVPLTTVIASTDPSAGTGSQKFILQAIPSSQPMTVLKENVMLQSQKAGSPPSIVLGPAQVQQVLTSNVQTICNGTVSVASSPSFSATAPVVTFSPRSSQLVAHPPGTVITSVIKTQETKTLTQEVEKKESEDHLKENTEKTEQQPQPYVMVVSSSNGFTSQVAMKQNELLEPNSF
SPIB, sequence (Q01892 whole entry): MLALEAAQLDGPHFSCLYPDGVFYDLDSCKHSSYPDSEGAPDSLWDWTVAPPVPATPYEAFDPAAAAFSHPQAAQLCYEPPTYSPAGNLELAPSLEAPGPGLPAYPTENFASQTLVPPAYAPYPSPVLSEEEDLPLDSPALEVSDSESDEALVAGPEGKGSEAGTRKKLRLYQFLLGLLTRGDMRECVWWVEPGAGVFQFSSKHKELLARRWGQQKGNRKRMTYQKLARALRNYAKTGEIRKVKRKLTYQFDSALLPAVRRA

Consider TTAGAT, for which the binding signal with ELK1 is 1.16 fold enrichment (6-mer frequency, TF over GST control); with GABPA it was 1.06 fold enrichment (6-mer frequency, TF over GST control); with ERG, 1.04 fold enrichment (6-mer frequency, TF over GST control); in the assay with ELF1, 1.03 fold enrichment (6-mer frequency, TF over GST control); with EHF, 1.13 fold enrichment (6-mer frequency, TF over GST control); with SPIB, 1.05 fold enrichment (6-mer frequency, TF over GST control). Also, the binding signal with SPIC is 1.04 fold enrichment (6-mer frequency, TF over GST control); in the assay with ELF4, 1.12 fold enrichment (6-mer frequency, TF over GST control); with ELK4, 1.23 fold enrichment (6-mer frequency, TF over GST control); with ELF3, 1.05 fold enrichment (6-mer frequency, TF over GST control); in the assay with ERF it was 1.21 fold enrichment (6-mer frequency, TF over GST control); with ETV3L it was 1.04 fold enrichment (6-mer frequency, TF over GST control). In addition, the binding signal with ETS2 is 1.01 fold enrichment (6-mer frequency, TF over GST control); with SPDEF, 1.08 fold enrichment (6-mer frequency, TF over GST control); in the assay with ETV7 it was 1.03 fold enrichment (6-mer frequency, TF over GST control); with ETV3 it was 1.07 fold enrichment (6-mer frequency, TF over GST control); in the assay with ETV6 it was 1.03 fold enrichment (6-mer frequency, TF over GST control).

For the origin of these results see article PMC7862700, “An all-to-all approach to the identification of sequence-specific readers for epigenetic DNA modifications on cytosine”.
